Residue numbers refer to the chain shown, from its start.
Assays:
Assay in all cases: protein-binding microarray (PBM); PBM: ~300 nM protein, 6 mM HEPES pH 7.8, 80 mM KCl, 0.5 mM EDTA, 0.5 mM EGTA, 6% glycerol, 35 ng/ul poly-dIdC, 1% milk, 1 h, room temperature; Ap Aiptasia and Nv Nematostella (sea anemones) / Co Capsaspora / Aq Amphimedon (sponge) / Dm Drosophila / Hu human; RHD is the Rel homology domain; high values mean tight binding
Conditions in all cases: dsDNA, one strand shown
[1] = biological target: T1, GST-Ap-NF-kB RHD (Exaiptasia pallida (Aiptasia), UniProt A0A913YAJ5 2-422)
T1 sequence: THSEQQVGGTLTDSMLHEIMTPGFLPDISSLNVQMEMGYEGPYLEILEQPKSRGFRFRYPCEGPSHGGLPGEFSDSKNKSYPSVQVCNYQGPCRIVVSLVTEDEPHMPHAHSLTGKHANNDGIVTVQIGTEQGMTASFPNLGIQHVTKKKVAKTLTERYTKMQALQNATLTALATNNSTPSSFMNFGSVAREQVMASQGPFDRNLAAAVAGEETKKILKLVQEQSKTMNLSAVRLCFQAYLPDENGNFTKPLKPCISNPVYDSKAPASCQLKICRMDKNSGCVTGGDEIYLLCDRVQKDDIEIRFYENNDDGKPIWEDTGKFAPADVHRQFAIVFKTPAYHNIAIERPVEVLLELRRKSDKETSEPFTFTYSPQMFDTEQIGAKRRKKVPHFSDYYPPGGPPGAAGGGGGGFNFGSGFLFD

[2] = biological target: T2, GST-Nv-NF-kB (Cys allele) (Nematostella vectensis, UniProt E5G601 2-411)
T2 sequence: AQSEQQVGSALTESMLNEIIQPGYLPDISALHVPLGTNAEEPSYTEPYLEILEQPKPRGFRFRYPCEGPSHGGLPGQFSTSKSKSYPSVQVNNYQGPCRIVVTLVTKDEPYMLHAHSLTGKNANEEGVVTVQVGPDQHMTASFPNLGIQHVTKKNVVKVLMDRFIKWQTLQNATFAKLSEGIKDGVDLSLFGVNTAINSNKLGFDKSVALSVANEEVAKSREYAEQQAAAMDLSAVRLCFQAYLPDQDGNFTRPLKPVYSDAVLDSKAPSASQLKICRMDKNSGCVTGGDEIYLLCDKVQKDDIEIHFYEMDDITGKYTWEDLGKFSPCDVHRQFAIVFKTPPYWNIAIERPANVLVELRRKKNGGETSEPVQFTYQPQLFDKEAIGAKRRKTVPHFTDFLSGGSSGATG

[3] = biological target: T3, GST-Nv-NF-kB (Ser allele) (Nematostella vectensis, UniProt A7UNT2 2-411)
T3 sequence: T2 sequence with Q21R, C66S, S207N, E215Q, V217A, E225K, A268E, D399E

[4] = biological target: T4, GST-Dm-Relish (Drosophila melanogaster, UniProt Q94527 99-473)
T4 sequence: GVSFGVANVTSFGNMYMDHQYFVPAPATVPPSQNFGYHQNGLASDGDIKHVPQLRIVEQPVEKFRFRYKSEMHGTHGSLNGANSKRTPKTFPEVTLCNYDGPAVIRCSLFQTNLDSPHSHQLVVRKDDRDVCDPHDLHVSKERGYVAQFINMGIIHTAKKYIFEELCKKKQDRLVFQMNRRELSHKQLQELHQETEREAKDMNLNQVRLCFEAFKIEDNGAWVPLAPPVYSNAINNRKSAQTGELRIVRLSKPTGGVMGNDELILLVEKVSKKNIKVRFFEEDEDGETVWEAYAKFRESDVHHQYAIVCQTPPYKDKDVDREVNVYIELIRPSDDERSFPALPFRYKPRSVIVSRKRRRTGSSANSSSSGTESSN

[5] = biological target: T5, GST-Aq-NF-kB (Amphimedon queenslandica, UniProt A9Y5G7 2-389)
T5 sequence: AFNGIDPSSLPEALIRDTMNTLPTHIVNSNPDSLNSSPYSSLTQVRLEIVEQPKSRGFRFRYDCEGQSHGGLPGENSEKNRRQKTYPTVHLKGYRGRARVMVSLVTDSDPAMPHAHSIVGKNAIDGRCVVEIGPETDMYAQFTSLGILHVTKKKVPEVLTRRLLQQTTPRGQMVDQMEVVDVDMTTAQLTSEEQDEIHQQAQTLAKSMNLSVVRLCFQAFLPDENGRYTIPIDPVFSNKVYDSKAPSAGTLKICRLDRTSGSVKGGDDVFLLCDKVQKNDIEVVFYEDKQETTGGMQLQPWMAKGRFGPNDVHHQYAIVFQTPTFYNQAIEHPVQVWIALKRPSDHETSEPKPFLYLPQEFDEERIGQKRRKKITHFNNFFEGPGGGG

[6] = biological target: GST-Hu-p50 (Homo sapiens, UniProt P19838 7-356)
Sequence of GST-Hu-p50 (P19838 7-356): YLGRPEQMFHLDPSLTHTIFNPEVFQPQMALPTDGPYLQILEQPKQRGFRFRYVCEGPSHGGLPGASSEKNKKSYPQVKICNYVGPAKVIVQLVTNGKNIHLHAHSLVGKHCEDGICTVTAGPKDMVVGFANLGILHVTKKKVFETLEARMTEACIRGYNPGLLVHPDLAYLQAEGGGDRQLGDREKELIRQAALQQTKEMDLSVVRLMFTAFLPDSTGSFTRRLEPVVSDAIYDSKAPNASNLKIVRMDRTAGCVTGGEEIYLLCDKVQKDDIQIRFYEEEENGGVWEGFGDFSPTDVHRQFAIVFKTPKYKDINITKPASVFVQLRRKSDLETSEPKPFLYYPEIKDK

[7] = biological target: T6, GST-Co-NF-kB (Capsaspora owczarzaki, UniProt F1ARL5 200-546)
T6 sequence: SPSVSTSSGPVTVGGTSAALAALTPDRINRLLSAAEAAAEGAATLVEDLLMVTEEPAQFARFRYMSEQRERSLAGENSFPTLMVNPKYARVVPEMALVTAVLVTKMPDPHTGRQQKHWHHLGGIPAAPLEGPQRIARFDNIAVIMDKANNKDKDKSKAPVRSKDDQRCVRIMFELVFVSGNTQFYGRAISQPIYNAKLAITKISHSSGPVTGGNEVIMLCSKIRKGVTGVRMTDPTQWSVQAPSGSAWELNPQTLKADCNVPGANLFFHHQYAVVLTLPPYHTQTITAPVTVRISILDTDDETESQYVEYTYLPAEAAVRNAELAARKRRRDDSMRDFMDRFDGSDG

Sequence	binding signal [1]	binding signal [2]	binding signal [3]	binding signal [4]	binding signal [5]	binding signal [6]	binding signal [7]
CCGATTAACATCAAGGTGTTTCCTGATGTTAATCGGGTCTTGATTCGCTTGACGCTGCTG	1.56 z-score	1.48 z-score	1.39 z-score	1.91 z-score	2.48 z-score	3.43 z-score	
CCGATTAACATCACAGTCCCCCCTGATGTTAATCGGGTCTTGATTCGCTTGACGCTGCTG	5.98 z-score	5.07 z-score	5.18 z-score	4.6 z-score	4.63 z-score	4.33 z-score	5.62 z-score
CCGATTAACATCAGGGACTTTACTGATGTTAATCGGGTCTTGATTCGCTTGACGCTGCTG	5.17 z-score	6.47 z-score	6.59 z-score	7.99 z-score	6.61 z-score	5.06 z-score	
CCGATTAACATCAAGGGGTTTCCTGATGTTAATCGGGTCTTGATTCGCTTGACGCTGCTG	6.93 z-score	5.76 z-score	4.08 z-score	7.98 z-score	6.62 z-score	5.36 z-score	
CCGATTAACATCAAGAAAGTCCCTGATGTTAATCGGGTCTTGATTCGCTTGACGCTGCTG	7.56 z-score	8.86 z-score	8.7 z-score	7.13 z-score	6.74 z-score	6.05 z-score	1.38 z-score
CCGATTAACATCAGGAAGGTCCCTGATGTTAATCGGGTCTTGATTCGCTTGACGCTGCTG	3.51 z-score	2.97 z-score	1.09 z-score	1.64 z-score	5.37 z-score	2.52 z-score	
CCGATTAACATCAGGGATTTACATGATGTTAATCGGGTCTTGATTCGCTTGACGCTGCTG	2.19 z-score	2.3 z-score	1.4 z-score	9.71 z-score	3.34 z-score	1.92 z-score	
CCGATTAACATCAGGAAGTACCCTGATGTTAATCGGGTCTTGATTCGCTTGACGCTGCTG	3.65 z-score	3.73 z-score	3.95 z-score	6.69 z-score	6.15 z-score	3.47 z-score	
CCGATTAACATCACGCAAATCCCTGATGTTAATCGGGTCTTGATTCGCTTGACGCTGCTG	2.1 z-score	1.61 z-score	1.22 z-score	1.24 z-score	2 z-score	1.33 z-score	
CCGATTAACATCACGGTTATTCCTGATGTTAATCGGGTCTTGATTCGCTTGACGCTGCTG	1.09 z-score	1.52 z-score	2.15 z-score	3.64 z-score	2.03 z-score	3.59 z-score	
CCGATTAACATCAGGGTACTACCTGATGTTAATCGGGTCTTGATTCGCTTGACGCTGCTG	2.34 z-score	1.63 z-score	2.2 z-score	1.62 z-score	4.13 z-score	1.43 z-score	
CCGATTAACATCAGGGGAACACCTGATGTTAATCGGGTCTTGATTCGCTTGACGCTGCTG	6.84 z-score	6.62 z-score	6.14 z-score	9.19 z-score	7.92 z-score	4.87 z-score	5.77 z-score
CCGATTAACATCAGAAGATCCCCTGATGTTAATCGGGTCTTGATTCGCTTGACGCTGCTG	7.16 z-score	6.92 z-score	6.96 z-score	7.44 z-score	6.44 z-score	5.61 z-score	2.91 z-score
